The source of these data is PubChem BioAssay.

Calls of active or inactive are those of the source.

The test system of assay [1] is PRMT1 (protein arginine N-methyltransferase 1). Briefly: small molecules binding arginine methyltransferase PRMT1 – biochemical, small-molecule microarray, 635 nm fluorescence, primary screen (AID 1088).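 Note: binding of Prmt1 protein to compounds spotted on small-molecule microarray slides.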 The note with it: higher = more signal.
Assay [2] is described as follows: growth effects on S. cerevisiae YJM789 – YJM789 clinical isolate, OD600, 24 h, basal, primary screen (AID 1089).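 Note: growth of clinical yeast isolate S. cerevisiae YJM 789 seeded 1000 cells per well; test concentration not given here.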 The conditions noted are these: higher = more signal, called active from +8 up or from −8 down.
The nature of assay [3]: S. pombe growth modifiers, basal conditions – strain 972, OD600, 24 h, no modulator, primary screen (AID 1090).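 Note: basal condition with compound alone and no growth modifier present; test concentration not given here.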 The note with it: S. pombe 972 growth, higher = more signal, called active from +8 up or from −8 down.
Assay [4] can be described thus: budding yeast growth modifiers under rapamycin – strain BY4716, OD600, 96 h, primary screen (AID 1091). Note: test concentration not given here. The conditions noted are these: S. cerevisiae BY4716 + rapamycin, higher = more signal, called active from +8 up or from −8 down.
In assay [5] the target is Torsin-1A-interacting protein 2 (Homo sapiens) (UniProt Q8NFQ8). The experiment in a line: small molecules binding lysate-expressed LULL1 – cell lysate, human LULL1 lysate, 635/667 nm fluorescence, primary screen (AID 1092).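 Note: probe is lysate of COS7 cells overexpressing human LULL1; score merges per-feature 667 nm fluorescence with signal-to-noise.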 The note with it: small-molecule microarray, hLULL1 lysate binding, 635 nm fluorescence; higher = more signal.
A short description of assay [6]: optical density change of DRC41 E. coli – strain DRC41, OD650, 24 h, E. coli filamentation project, primary screen (AID 1093).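 Note: MC1000 strain lacking acrAB efflux and sulA so SOS filamentation is blocked; test concentration not given here.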 The conditions noted are these: E. coli DRC41 growth, higher = more signal, called active from +8 up or from −8 down.
Assay [7] is described as follows: probe aLefty2 binding to arrayed compounds – biochemical, biotinylated probe, 635/667 nm fluorescence, primary screen (AID 1094).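 Note: score merges spot fluorescence near 667 nm with spot signal-to-noise ratio.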 The note with it: small-molecule microarray, higher = more signal.
The subject of assay [8] is Noggin (protein binding on small-molecule microarray). The experiment in a line: small molecules binding Noggin protein – biochemical, 635/667 nm fluorescence, primary screen (AID 1095).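 Note: score merges 667 nm feature fluorescence with signal to noise over triplicate slides.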 The conditions noted are these: 635 nm fluorescence, higher = more signal.
For assay [9], the target named is Neurogenic locus notch homolog protein 3 (Homo sapiens) (UniProt Q9UM47). Briefly: small molecules binding NOTCH3 protein – biochemical, 635/667 nm fluorescence, primary screen (AID 1096). The conditions noted are these: small-molecule microarray, 635 nm fluorescence, higher = more signal.
The nature of assay [10]: probe aEGFR binding to arrayed compounds – biochemical, biotinylated probe, 635/667 nm fluorescence, primary screen (AID 1097).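 Note: probe is a biotinylated anti-EGFR antibody binding compounds printed on slides; score combines fluorescence near 667 nm and signal to noise of each spot.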 The note with it: small-molecule microarray, higher = more signal.
Assay [11] deals with Plasmodium falciparum Sir2 (PF13_0152, Sir2A). Briefly: Plasmodium falciparum Sir2A binding compounds – biochemical, small-molecule microarray, 635 nm fluorescence, primary screen (AID 1098).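 Note: score merges spot fluorescence intensity with its signal-to-noise ratio.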 The note with it: fluorescence 635 nm, higher = more signal.
Assay [12] can be described thus: probe aDKK1 binding to arrayed compounds – biochemical, biotinylated probe, 635/667 nm fluorescence, primary screen (AID 1099).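 Note: score merges 667nm spot fluorescence with signal to noise across triplicate slides; reference of the scale not given here.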 The note with it: small-molecule microarray, higher = more signal.
Assay [13] can be described thus: probe aCHRDL2 binding to arrayed compounds – biochemical, biotinylated probe, 635/667 nm fluorescence, primary screen (AID 1100). The conditions noted are these: small-molecule microarray, higher = more signal.
Assay [14] can be described thus: change in splice reporter luminescence, either direction, cell-based, HEK293, spliceosome inhibition project, primary screen (AID 1101).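 Note: HEK293 cells carrying a splicing-competent luciferase reporter gene; test concentration not given here.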 The conditions noted are these: HEK293 splicing luciferase reporter, 24 h, higher = more signal, called active from +8 up or from −8 down.
The target in assay [15] is Fibroblast growth factor 10 (Homo sapiens) (UniProt O15520). Briefly: compounds binding fibroblast growth factor 10 – biochemical, small-molecule microarray, 635 nm fluorescence, primary screen (AID 1102). The conditions noted are these: FGF10 binding, fluorescence 635 nm, higher = more signal.
For assay [16], the system named is glycogen synthase kinase-3 (GSK3A per assay name; protocol says GSK3B). Briefly: compounds binding glycogen synthase kinase-3 – biochemical, small-molecule microarray, 635 nm fluorescence, GSK3A, primary screen (AID 1103). Note: the record names both GSK3A and GSK3B. The conditions noted are these: fluorescence 635 nm, higher = more signal.
Assay [17] addresses Epidermal growth factor receptor (Homo sapiens) (UniProt P00533). Briefly: compounds binding epidermal growth factor receptor – biochemical, small-molecule microarray, 635 nm fluorescence, primary screen (AID 1104).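 Note: score merges 667 nm emission intensity with spot signal to noise over triplicate slides.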 The conditions noted are these: EGFR binding, higher = more signal.
Assay [18] deals with Follistatin-related protein 3 (Homo sapiens) (UniProt O95633). Briefly: compounds binding follistatin-related protein 3 – biochemical, small-molecule microarray, 635 nm fluorescence, primary screen (AID 1105).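 Note: score merges emission near 667 nm and signal to noise per printed spot across three slides.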 The note with it: FSTL3 binding, higher = more signal.
For assay [19], the target named is Dickkopf-related protein 1 (Homo sapiens) (UniProt O94907). Briefly: small molecules binding DKK1 protein – biochemical, small-molecule microarray, 635 nm fluorescence scan, primary screen (AID 1106).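 Note: score merges emission near 667 nm with signal to noise over three replicate slides.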 The conditions noted are these: higher = more signal.
Assay [20] deals with Inhibin beta A chain (activin A). Briefly: small molecules binding activin A – biochemical, small-molecule microarray, 635 nm fluorescence scan, primary screen (AID 1107).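 Note: mouse activin A protein probed at 4.33 µg/mL on printed slides; score merges bound-protein fluorescence near 667 nm with spot signal-to-noise.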 The note with it: INHBA, higher = more signal.

Chain of Epidermal growth factor receptor (Homo sapiens) (P00533 whole entry, looked up): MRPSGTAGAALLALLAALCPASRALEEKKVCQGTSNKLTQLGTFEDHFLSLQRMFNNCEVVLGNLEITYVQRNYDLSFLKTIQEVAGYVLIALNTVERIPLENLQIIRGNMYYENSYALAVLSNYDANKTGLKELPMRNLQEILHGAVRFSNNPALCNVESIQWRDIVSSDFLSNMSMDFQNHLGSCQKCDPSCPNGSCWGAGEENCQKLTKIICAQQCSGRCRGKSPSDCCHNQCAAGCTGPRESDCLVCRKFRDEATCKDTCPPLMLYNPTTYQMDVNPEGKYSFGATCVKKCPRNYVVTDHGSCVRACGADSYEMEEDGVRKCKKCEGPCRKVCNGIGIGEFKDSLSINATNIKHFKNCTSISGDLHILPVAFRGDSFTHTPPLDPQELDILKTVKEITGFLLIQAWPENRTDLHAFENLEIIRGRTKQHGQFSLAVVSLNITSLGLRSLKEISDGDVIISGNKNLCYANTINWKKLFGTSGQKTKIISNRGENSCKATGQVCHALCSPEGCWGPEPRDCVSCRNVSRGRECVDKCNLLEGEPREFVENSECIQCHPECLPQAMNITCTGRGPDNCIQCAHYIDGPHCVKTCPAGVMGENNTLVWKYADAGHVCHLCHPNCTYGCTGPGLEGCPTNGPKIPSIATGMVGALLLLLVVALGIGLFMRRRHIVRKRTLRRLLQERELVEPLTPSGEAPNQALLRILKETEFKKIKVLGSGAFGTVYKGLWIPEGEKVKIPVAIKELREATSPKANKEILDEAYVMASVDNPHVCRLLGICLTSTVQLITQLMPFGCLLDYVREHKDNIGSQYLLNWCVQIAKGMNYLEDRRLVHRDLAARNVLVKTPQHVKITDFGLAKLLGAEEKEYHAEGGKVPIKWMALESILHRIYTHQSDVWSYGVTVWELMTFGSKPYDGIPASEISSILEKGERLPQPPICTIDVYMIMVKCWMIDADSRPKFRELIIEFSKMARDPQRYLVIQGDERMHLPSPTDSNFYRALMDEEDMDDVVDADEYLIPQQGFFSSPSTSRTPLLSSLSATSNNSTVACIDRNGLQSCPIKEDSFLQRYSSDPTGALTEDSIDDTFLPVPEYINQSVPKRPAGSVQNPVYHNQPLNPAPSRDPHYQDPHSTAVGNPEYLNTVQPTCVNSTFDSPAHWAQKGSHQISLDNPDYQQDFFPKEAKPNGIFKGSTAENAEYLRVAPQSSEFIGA
Chain of Fibroblast growth factor 10 (Homo sapiens) (O15520 whole entry, looked up): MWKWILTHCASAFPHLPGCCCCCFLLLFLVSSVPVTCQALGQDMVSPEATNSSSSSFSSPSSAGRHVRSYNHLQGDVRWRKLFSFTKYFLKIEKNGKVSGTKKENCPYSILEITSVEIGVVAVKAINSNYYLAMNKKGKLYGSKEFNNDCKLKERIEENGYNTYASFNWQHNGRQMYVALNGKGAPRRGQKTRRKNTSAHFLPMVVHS
Chain of Torsin-1A-interacting protein 2 (Homo sapiens) (Q8NFQ8 whole entry, looked up): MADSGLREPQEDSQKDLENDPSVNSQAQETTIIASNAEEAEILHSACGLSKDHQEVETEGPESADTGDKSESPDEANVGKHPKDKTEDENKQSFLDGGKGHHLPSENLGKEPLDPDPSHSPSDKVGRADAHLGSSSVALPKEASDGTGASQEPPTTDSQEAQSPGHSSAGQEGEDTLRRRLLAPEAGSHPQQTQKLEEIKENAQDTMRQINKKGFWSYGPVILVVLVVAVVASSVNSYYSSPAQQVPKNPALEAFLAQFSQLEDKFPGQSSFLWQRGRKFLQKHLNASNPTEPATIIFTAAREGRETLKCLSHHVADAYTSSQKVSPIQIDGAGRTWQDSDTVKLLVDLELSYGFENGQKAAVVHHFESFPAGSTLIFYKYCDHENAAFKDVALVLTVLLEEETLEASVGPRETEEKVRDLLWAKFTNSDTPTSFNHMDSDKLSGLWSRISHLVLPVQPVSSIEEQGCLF
Chain of Dickkopf-related protein 1 (Homo sapiens) (O94907 whole entry, looked up): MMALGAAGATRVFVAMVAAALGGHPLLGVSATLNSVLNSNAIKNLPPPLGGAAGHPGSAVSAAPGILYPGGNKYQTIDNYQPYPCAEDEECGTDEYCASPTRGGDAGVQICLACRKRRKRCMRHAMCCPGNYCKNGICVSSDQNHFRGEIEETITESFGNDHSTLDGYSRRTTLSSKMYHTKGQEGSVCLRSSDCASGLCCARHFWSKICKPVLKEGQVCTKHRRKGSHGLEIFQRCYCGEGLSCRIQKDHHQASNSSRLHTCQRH
Chain of Neurogenic locus notch homolog protein 3 (Homo sapiens) (Q9UM47 whole entry, looked up): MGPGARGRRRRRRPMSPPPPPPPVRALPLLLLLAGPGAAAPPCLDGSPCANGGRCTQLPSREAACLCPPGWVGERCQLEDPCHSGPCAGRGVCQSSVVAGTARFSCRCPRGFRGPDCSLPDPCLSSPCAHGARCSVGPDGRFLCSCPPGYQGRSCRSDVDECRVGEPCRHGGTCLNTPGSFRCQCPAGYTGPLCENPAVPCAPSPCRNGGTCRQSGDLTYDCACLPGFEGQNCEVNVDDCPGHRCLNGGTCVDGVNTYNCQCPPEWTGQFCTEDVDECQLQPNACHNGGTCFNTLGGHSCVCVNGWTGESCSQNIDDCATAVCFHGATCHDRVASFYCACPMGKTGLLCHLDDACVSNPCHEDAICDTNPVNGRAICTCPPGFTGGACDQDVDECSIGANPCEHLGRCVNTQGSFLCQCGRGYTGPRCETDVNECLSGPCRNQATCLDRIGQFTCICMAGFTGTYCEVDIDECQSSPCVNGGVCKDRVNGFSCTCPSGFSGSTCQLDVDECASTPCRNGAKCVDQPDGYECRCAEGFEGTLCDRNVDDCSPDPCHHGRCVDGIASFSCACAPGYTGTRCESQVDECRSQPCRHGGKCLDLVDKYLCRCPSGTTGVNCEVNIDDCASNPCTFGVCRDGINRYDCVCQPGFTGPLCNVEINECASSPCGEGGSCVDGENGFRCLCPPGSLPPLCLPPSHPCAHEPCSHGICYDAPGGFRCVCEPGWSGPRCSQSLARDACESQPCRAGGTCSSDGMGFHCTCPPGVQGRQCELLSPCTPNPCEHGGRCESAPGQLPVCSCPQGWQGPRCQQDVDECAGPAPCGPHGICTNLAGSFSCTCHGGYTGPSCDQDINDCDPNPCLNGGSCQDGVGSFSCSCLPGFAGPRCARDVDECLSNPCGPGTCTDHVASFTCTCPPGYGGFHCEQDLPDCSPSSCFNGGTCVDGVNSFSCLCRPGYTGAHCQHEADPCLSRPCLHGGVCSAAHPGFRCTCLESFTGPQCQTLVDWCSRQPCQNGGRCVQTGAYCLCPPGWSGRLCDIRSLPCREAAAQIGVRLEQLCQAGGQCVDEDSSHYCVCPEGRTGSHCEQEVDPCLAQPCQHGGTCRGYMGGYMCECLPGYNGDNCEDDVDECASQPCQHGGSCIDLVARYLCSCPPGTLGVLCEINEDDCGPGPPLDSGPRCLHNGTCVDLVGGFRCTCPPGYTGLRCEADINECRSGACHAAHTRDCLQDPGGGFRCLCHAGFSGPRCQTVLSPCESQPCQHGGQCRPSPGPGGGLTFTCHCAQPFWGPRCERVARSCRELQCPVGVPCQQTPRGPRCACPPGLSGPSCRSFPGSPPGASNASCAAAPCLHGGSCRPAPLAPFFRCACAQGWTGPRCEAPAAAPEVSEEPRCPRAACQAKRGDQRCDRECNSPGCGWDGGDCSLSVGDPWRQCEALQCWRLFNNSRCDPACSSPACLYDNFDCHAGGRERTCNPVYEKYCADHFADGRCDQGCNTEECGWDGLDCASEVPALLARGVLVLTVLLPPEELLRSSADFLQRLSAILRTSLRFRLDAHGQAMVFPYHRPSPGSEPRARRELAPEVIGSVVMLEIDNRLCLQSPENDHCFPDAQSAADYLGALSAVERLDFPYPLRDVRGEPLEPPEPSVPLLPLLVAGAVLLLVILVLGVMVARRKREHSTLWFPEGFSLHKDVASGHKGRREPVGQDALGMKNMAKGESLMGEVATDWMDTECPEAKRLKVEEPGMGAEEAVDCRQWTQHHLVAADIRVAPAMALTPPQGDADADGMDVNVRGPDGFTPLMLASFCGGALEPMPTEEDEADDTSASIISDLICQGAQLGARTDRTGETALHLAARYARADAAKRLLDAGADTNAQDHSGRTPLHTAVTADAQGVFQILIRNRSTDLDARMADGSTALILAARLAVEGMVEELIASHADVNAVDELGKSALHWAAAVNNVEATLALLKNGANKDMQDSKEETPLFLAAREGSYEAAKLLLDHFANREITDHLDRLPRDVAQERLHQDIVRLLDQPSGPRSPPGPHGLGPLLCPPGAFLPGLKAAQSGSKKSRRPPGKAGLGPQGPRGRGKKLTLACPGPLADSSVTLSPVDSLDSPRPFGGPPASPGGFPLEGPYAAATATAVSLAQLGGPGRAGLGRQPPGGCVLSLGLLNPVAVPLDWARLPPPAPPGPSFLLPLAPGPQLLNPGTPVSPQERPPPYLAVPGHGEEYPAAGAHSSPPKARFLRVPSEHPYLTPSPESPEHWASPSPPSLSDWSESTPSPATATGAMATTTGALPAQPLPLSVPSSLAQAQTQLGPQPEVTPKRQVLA
Chain of Follistatin-related protein 3 (Homo sapiens) (O95633 whole entry, looked up): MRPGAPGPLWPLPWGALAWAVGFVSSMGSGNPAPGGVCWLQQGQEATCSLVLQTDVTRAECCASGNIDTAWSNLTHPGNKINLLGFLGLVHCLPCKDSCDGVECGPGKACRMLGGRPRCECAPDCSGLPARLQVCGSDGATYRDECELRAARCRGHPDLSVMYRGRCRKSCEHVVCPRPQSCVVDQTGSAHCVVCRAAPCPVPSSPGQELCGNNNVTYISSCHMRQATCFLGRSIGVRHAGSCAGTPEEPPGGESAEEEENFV

Consider `COC(OC)[C@@H](C)[C@H](OC)[C@@H](C)[C@H](OC)c1ccccc1`, for which the composite z-score in [1] is -0.478; in [5] it was -1.37; in [7], 0.308; in assay [8] it was 0.467; in [9], 0.181; in assay [10], -0.117. Further, the composite z-score in assay [11] is -0.15; in [12], -0.185; in assay [13] it was -0.449; in [15] it was 0.0549; in assay [16], -0.485; in [17] it was 0.231. The composite z-score in assay [18] is 0.327; in assay [19], 0.392; in assay [20], 0.499. The z-score was -1.94 (inactive) in [2]; -0.656 (inactive) in assay [3]; -0.213 (inactive) in [4]; 0.17 (inactive) in assay [6]; -1.31 (inactive) in assay [14].
On to `CC(C)CON=C1C[C@@H](O)[C@@H](O)[C@@H]2[C@@H]3C(=O)N([C@@H](C)c4ccccc4)C(=O)[C@@H]3CC[C@@H]12`, for which the composite z-score in assay [1] was -0.413; in assay [5], 0.246; in [7], 0.224; in assay [8], 0.347; in assay [9], 0.114; in [10], -0.0286. The composite z-score was -0.201 in [11]; 0.083 in assay [12]; 0.767 in assay [13]; 0.266 in assay [15]; -0.0708 in assay [16]; 0.191 in assay [17]. Further, the figures for the composite z-score in [18], in assay [19] and in [20] were -0.279, -0.24 and 0.467, respectively. For the same molecule, the z-score is 0.281 (inactive) in assay [2]; 0.603 (inactive) in assay [3]; -0.188 (inactive) in assay [4]; 0.3 (inactive) in [6]; 0.226 (inactive) in assay [14].
Regarding `C=CC[C@@H]1C=C[C@H](Oc2ccc(C)cc2)[C@@H](COC(=O)NCc2cccc3ccccc23)O1`, the composite z-score was 0.261 in [1]; 0.557 in assay [5]; -0.116 in [7]; 0.725 in assay [8]; -0.0971 in assay [9]; -0.136 in assay [10]. For the same molecule, the composite z-score was 0.45 in assay [11]; -0.129 in [12]; 0.0944 in assay [13]; 0.575 in assay [15]; -0.224 in assay [16]; -0.156 in assay [17]. Moreover, the composite z-score in assay [18] came out at 0.201; in assay [19] it was 0.142; in [20], 1.03. For the same molecule, the z-score in assay [2] was 0.697 (inactive); in assay [3], -0.341 (inactive); in [4], 0.774 (inactive); in [6] it was -0.61 (inactive); in [14], -0.566 (inactive).
As to `CO[C@@H]1COC(=O)CC=C[C@H](C)[C@H](OC)COC(=O)[C@@H]2CCCN2C(=O)CC=C[C@H]1C`, the composite z-score is 0.684 in assay [1]; -0.722 in assay [5]; -0.225 in [7]; 1.78 in [8]; -0.128 in assay [9]; 0.153 in [10]. Further, the composite z-score in assay [11] was 0.811; in assay [12], -0.48; in assay [13] it was -1.38; in [15], 0.487; in [16], 0.562; in [17], 1.15. Moreover, the composite z-score in [18] was 1.25; in [19], 1.52; in assay [20], 1.14. In addition, the z-score in [2] is 0.0396 (inactive); in assay [3], -0.719 (inactive); in assay [4], -0.249 (inactive); in assay [6], 0.127 (inactive); in [14], -0.127 (inactive).
As for `CCOC(=O)[C@H](Cc1ccccc1)NC(=O)CCC1CC(OC(=O)NCc2ccc3c(c2)OCO3)CC2(CCCC(COC(=O)NCCc3ccc(Cl)cc3)O2)O1` (stereo not given in full), the composite z-score is 1.55 in assay [1]; 1.78 in [5]; -0.148 in assay [7]; 0.819 in [8]; 1.16 in [9]; -0.081 in assay [10]. Also, the composite z-score is 0.667 in assay [11]; -0.188 in [12]; -0.509 in assay [13]; 0.471 in [15]; 1.27 in assay [16]; 0.549 in assay [17]. Moreover, the composite z-score in [18] was found to be 0.69; in assay [19] it was 0.531; in assay [20], 0.0209. In addition, the z-score in assay [2] is -1.93 (inactive); in [3], -0.616 (inactive); in [4] it was 0.376 (inactive); in [6], -0.698 (inactive); in assay [14] it was -2.3 (inactive).
On to `O=C1[C@H]2[C@H]3[C@H](O)[C@H](O)CC(=NO[C@@H]4O[C@H](CO)[C@@H](O)[C@H](O)[C@H]4O)[C@H]3CC[C@H]2C(=O)N1C[C@@H]1CCCO1`, for which the composite z-score in [1] is -0.099; in [5] it was -0.162; in assay [7], 0.0136; in assay [8], 0.379; in assay [9] it was 0.0492; in assay [10], -0.0578. For the same molecule, the composite z-score in assay [11] was 0.323; in [12] it was -0.273; in assay [13], -0.344; in [15] it was 0.0269; in assay [16], -0.027; in assay [17], 0.522. The composite z-score in [18] is 0.0553; in assay [19], -0.0079; in assay [20] it was -0.915. Besides, the z-score in [2] was 0.539 (inactive); in [3], 0.944 (inactive); in assay [4] it was 0.734 (inactive); in assay [6] it was 0.457 (inactive); in [14] it was 0.0676 (inactive).
In the case of `O=C1C[C@@H](O)[C@@H](O)[C@@H]2[C@@H]3C(=O)N(c4ccc(F)cc4F)C(=O)[C@@H]3CC[C@H]12`, the composite z-score in assay [1] was 0.599; in assay [5], 0.734; in [7], -0.0782; in [8] it was 0.43; in assay [9] it was 0.6; in assay [10] it was -0.0695. In addition, the composite z-score in [11] was 0.88; in [12], -0.0704; in [13] it was -0.511; in [15], 0.514; in assay [16], 0.662; in assay [17] it was 0.394. The composite z-score in assay [18] turned out to be 0.638; in assay [19], 0.597; in [20] it was 0.148. Further, the z-score in assay [2] is -0.175 (inactive); in assay [3] it was -0.177 (inactive); in assay [4], -0.147 (inactive); in assay [6], 0.124 (inactive); in assay [14], 0.759 (inactive).
`CCOC(=O)CCN1C(=O)[C@H]2[C@H]3[C@H](O)[C@H](O)CC(=O)[C@@H]3CC[C@H]2C1=O`: the composite z-score in assay [1] is 0.58; in assay [5] it was 0.846; in [7], -0.198; in assay [8], 0.589; in assay [9], 0.738; in assay [10] it was 0.0004. The composite z-score was 0.414 in [11]; -0.0674 in assay [12]; -0.834 in assay [13]; 1.1 in assay [15]; 0.917 in [16]; 0.591 in assay [17]. Moreover, the composite z-score in assay [18] was 1.15; in assay [19], 0.935; in [20], -0.37. Further, the z-score in assay [2] is -0.0366 (inactive); in assay [3], -0.267 (inactive); in [4] it was -0.0766 (inactive); in [6], -0.353 (inactive); in assay [14], 0.283 (inactive).
As to `CC(C)[C@@H](OCc1ccccc1)[C@H](C)C=NO[C@H](C)c1cn([C@@H]2COC[C@H]2O)nn1`, the composite z-score is 1.55 in [1]; 1.28 in assay [5]; -0.162 in assay [7]; 0.871 in assay [8]; 0.968 in [9]; -0.0111 in assay [10]. In addition, the composite z-score was 0.385 in assay [11]; -0.492 in assay [12]; -0.511 in assay [13]; 0.457 in assay [15]; 1.08 in [16]; 0.556 in assay [17]. For the same molecule, the composite z-score in assay [18] is 0.448; in assay [19], 0.0939; in assay [20], -1.31. For the same molecule, the z-score in assay [2] was -1.02 (inactive); in [3], -0.121 (inactive); in assay [4] it was 0.0703 (inactive); in assay [6] it was 1.13 (inactive); in [14], 0.0201 (inactive).
